# Bioassay records: PubChem, several laboratories
# Shown are actives, neighbours in structure and some others; about 2.8% of the full set was active somewhere.
# HIF-2a block = blocks HIF-2a reporter activity; 786-0 RCC cells HIF-2a reporter, luciferase luminescence, overnight; inhibition, % at 18.8 µM; 360,000 tested, 0.72% active;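 active = inhibition of the luminescence signal of 40% or more relative to plate controls, in a single-dose primary screen at 18.75 µM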
# MITF TRPM1 inh = inhibitors of MITF-driven TRPM1 promoter in melanoma cells; SK-MEL-5 TRPM1 promoter luciferase, 24 h; inhibition, % at 12.5 µM; 330,000 tested, 0.83% active; AID 488899;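 active = mean inhibition across replicates of 60% or more, whatever share of single replicates reaches that level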
# CF NFkB inh = inhibitors of cystic fibrosis induced NF-kB. KKLEB NF-kB-GFP reporter, PAF-induced, GFP fluorescence overnight. inhibition, % at 5 µM. 360,000 tested, 0.86% active;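 active = at least 50% inhibition at 5 µM, scaled per plate between neutral and stimulator controls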;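 also: PAF is a Pseudomonas aeruginosa culture filtrate used as stimulus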
# KKLEB cytotox = CF airway cell cytotoxicity counter-screen. KKLEB CF airway cells viability, ATPlite luminescence, overnight; hits give low values; cells stimulated with P. aeruginosa culture filtrate. activity change (cytotoxicity), % at 5 µM. 360,000 tested, 0.36% active;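 active = corrected activity change at or below -50% at 5 µM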
# Shn3 inh set2 = Schnurri-3 reporter inhibition in Clone20 osteoblasts. AID 588674. inhibition, % at 12.5 µM. Clone20 osteoblast Shn3 3'UTR firefly luciferase, 24 h. 360,000 tested, 0.52% active;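 active = mean inhibition of at least 75% with every replicate also reaching 75%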
# Peg3 prom inh-1 = reduces Peg3 promoter-driven luciferase expression in HeLa | HeLa PEG-Prom luciferase reporter, luminescence, overnight | inhibition, % at 20 µM | 360,000 tested, 1.7% active | AID 588405;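 active = inhibition of at least 50% at 20 µM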
# Peg3 prom inh-2 = confirmation of Peg3 promoter inhibitors. 1,300 tested, 84% active. HeLa PEG-Prom luciferase reporter, luminescence, overnight. inhibition, % at 20 µM. shares compounds with Peg3 prom inh-1. AID 602417;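 active = at 20 µM dose, 40% or more inhibition averaged across four replicates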
# A number is an active result; - = inactive; . = no result given.
SMILES,HIF-2a block,MITF TRPM1 inh,CF NFkB inh,KKLEB cytotox,Shn3 inh set2,Peg3 prom inh-1,Peg3 prom inh-2
CC(C)[C@H](NC(=O)C1CC(=O)N(c2ccc3c(c2)OCCO3)C1)C(=O)NC1CCCC1 (stereo not given in full),-,-,-,-,-,-,.
CN(C)CC#Cc1cncc(C(=O)NNC(=O)Nc2ccc(Cl)cc2)c1,-,-,-,-,-,-,.
O=C(N/N=C\c1c(O)ccc2ccccc12)c1ccc(Cn2cccn2)o1,-,-,-,-,89.1,53.5,67.0
COc1cc(OC)cc(C(=O)O/N=C(\N)c2ccccn2)c1,-,.,-,-,-,-,.
Cc1cnc(NC(=O)c2ccc(OCC3CCCO3)cc2)s1 (stereo not given),-,-,-,-,-,53,-
CC1CCC2(CC1)NC(=O)N(NC(=O)CCc1c[nH]c3ccccc13)C2=O (stereo not given),-,-,-,-,-,-,.
CCN(CC(=O)NCc1cccs1)C(=O)c1cccc(S(=O)(=O)Nc2ccc(OC)cc2)c1,-,-,-,-,-,-,.
COc1cccc(/C(O)=C/c2nc3ccc(C(=O)NCCc4cccc(C)c4)cc3[nH]c2=O)c1,-,-,-,-,-,-,.
COc1ccc(CCNCC(O)COc2ccc(Cl)cc2)cc1OC (stereo not given),-,-,-,-,-,-,.
O=C(Nc1ccccc1N1CCOCC1)c1cc(-c2ccncc2)nc2ccccc12,-,-,-,-,-,63.1,57.5
CC1(C)C2CCC(C2)C1C/C=N/NC(N)=S (stereo not given),-,-,-,-,-,-,.
CNC(=O)/C(C#N)=C/c1cn(CC(=O)NCc2ccco2)c2ccccc12,-,-,-,-,-,-,.
CC(=O)Nc1ccc(S(=O)(=O)N(Cc2ccco2)Cc2cc3ccccc3[nH]c2=O)cc1,-,-,-,-,-,59.8,54.9
Nc1ncnc2c1ncn2C1O[C@H](CO)[C@@H](O)[C@@H]1O (stereo not given in full),-,-,-,-,-,-,.
CCOc1ccc(CCN2C(=S)N([C@@H](CC(C)C)CN3CCCC3CN3C(=S)NC[C@@H]3Cc3ccc(O)cc3)C[C@@H]2Cc2ccccc2)cc1 (stereo not given in full),-,-,-,-,-,-,.
COc1ccc(/C=N/n2c(=O)[nH]c3c([nH]c4ccc(C)cc43)c2=O)cc1CN1CCOCC1,-,-,-,-,-,-,.
O=C(Nc1ccccc1)c1nc[nH]c1C(=O)NCCCNC(=O)c1[nH]cnc1C(=O)Nc1ccccc1,-,-,-,-,-,62.7,46.3
CN(C)C=NC(=O)c1[nH]c2ccc(Cl)cc2c1-c1ccccc1,-,-,-,-,-,71.9,80.8
COc1cc2c(cc1OC)C(SC)=NC1(CCCC1)C2,-,87.3,-,-,-,64.3,-
CC(OC(=O)CCC1CCCCC1)C(=O)Nc1ccc(S(N)(=O)=O)cc1 (stereo not given),-,-,-,-,-,-,.
COc1cccc(/C=N/NC(=O)CNC(=O)COc2ccccc2)c1O,-,-,-,-,-,-,.
O=C(CNC(=O)c1ccccc1)N/N=C/c1cccs1,-,-,-,-,-,-,.
COc1ccccc1NC(=O)c1cc(-c2cc(OC)c(OC)c(OC)c2)nc2ccccc12,-,-,-,-,-,54,74
Cc1cc(C)c(C)c(S(=O)(=O)N2CCN(C(=O)c3cc(=O)[nH]c4ccccc34)CC2)c1C,-,-,-,-,-,59,58
COc1cc(CNCCCN2CCOCC2)cc(Br)c1OCc1ccc(Cl)cc1,-,-,-,-,-,100,100
SMILES,HIF-2a block,MITF TRPM1 inh,CF NFkB inh,KKLEB cytotox,Shn3 inh set2,Peg3 prom inh-1,Peg3 prom inh-2
O=C(CCCC(=O)c1ccccc1)Nc1ccc(O)cc1,-,-,-,-,-,-,.
Cc1cccc(OCC(=O)NCC(=O)N/N=C/c2cc(Br)cc(Br)c2O)c1,-,-,-,-,-,57.3,63.3
Nc1ccc(-c2nc3ccc(C(=O)O)cc3s2)cc1,88,115,-,-,-,101,94
CC(=O)Nc1sc(C)c(C)c1C(=O)OCC(=O)N(CC(C)C)c1c(N)n(Cc2ccccc2)c(=O)[nH]c1=O,-,103,83,-96,-,101,55
Cc1ccc(-n2cc(CNCCCn3ccnc3C)c(-c3ccc(F)cc3)n2)cc1,-,72,-,-,-,112,98
NC(=O)C1CCN(C2=C(Cl)C(=O)c3ccccc3C2=O)CC1,94.2,88.2,-,-,97.7,73.4,97.9
